# KB-3-1 cytotox: KB-3-1 parental cell cytotoxicity | KB-3-1 viability, CellTiter-Glo ATP luminescence, 72 h | Potency, µM (series often up to 46.1 µM), usual class: cytotoxic | 400,000 compounds, 1.4% hits | AID 1347075; further: on the % scale 0 is the no-effect control and ±100 the full control effect; nearly all actives have a fitted effect of over 60% in size
#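 Viability of parental KB-3-1 cells, measured by CellTiter-Glo luminescence, followed a 72 h incubation at 37 °C with pinned compounds in phenol-red-free DMEM containing 10% FBS.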
# ATXN viability: reduces viability in counter-screen for ATXN expression inhibitors | 400,000 compounds, 0.49% hits | S2 cells (HEK-293 line with an ATXN2-luciferase reporter) viability, CellTiter-Fluor protease fluorescence, 24 h | AID 651635 | Potency, µM (titrated, usually from 56.7 µM), hits mostly cytotoxic; further: nearly all actives have a fitted effect of over 40% in size
# KB-V1 cytotox: kills drug-selected multidrug resistant KB-V1 cells; KB-V1 MDR cells viability, CellTiter-Glo, 72 h; Potency, µM (series often up to 46.1 µM), actives largely listed as cytotoxic; 400,000 compounds, 3.4% hits; AID 1347076; further: on the % scale 0 is the no-effect control and ±100 the full control effect; nearly all actives have a fitted effect of over 60% in size
#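 Compound-treated KB-V1 multidrug-resistant cells, 72 h, 37 degrees C; viability by CellTiter-Glo. Fitted qHTS curves give the values.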
# HT1080-NT tox: kills 2HG-producing HT-1080-NT fibrosarcoma cells; HT-1080-NT fibrosarcoma viability, CellTiter-Glo ATP luminescence, 48 h; 360,000 compounds, 1.6% hits; Potency, µM (doses to about 46.1 µM), for inactives: at the top dose activity, negative = less viability, hits mostly cytotoxic;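 further: NT is the 2HG producing partner of a matched IDH1 knockdown line; 0% = DMSO-treated cells and -100% = media-only wells without cells; nearly all actives have a fitted effect of over 55% in size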
#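 HT-1080-NT fibrosarcoma cells (2HG-overproducing), 750 cells/well in RPMI with 5% FBS, dosed after 2 h and incubated 48 h at 37C. CellTiter-Glo luminescence normalized to DMSO and no-cell wells; concentration-response curves fitted and classed.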
# HT1080 IDH1KD tx: kills HT-1080 cells with IDH1 knockdown | 360,000 compounds, 2% hits | Potency, µM (top dose mostly 46.1 µM), without a hit: at the highest dose activity, negative = toxicity, actives largely listed as cytotoxic | HT-1080 IDH1 knockdown viability, ATP luminescence, 48 h;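 further: 0% = DMSO wells and -100% = cell-free medium wells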
#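 Luminescent ATP read-out (CellTiter-Glo, 10 min at room temperature) after 48 h compound exposure at 37 °C gave viability of IDH1-knockdown HT-1080 cells. Activity was normalised to DMSO and cell-free wells, then fitted as concentration-response curves.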
# ATXN2 expr inh: reduces ATXN2 reporter expression in HEK-293 cells. HEK-293 ATXN2-luciferase reporter, luminescence, 24 h. Potency, µM (highest dose often 57 µM), for inactives: top-dose activity change, negative = inhibition, usual class: inhibitors. 360,000 compounds, 0.72% hits. AID 1745845; further: on the % scale 0 is the no-effect control and ±100 the full control effect; nearly all actives have a fitted effect of over 55% in size
#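 qHTS (up to 57 uM final) was run with 24 h compound exposure of reporter cells at 37 °C. Each well was multiplexed: SteadyGlo luminescence measured ATXN2-luciferase expression after a fluorogenic Gly-Phe-AFC viability readout (25 uM final).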
# Numbers without * were called inactive; i = inactive; ? = inconclusive; / = not tested or not shown; [ ] = remark or other dose. In the library only some 6.2% were active in any assay of this set; here they are far more common. The call rests on the fitted dose curve; in most records, active means well fitted curve in the direction sought with a large enough effect; inconclusive means small, poorly fitted or top-dose-only effect, or another doubt; inactive means no such curve, though single readings can be large; an effect the other way counts as inactive or inconclusive. Potency means the concentration at half of the fitted maximal effect.
SMILES,KB-3-1 cytotox,ATXN viability,KB-V1 cytotox,HT1080-NT tox,HT1080 IDH1KD tx,ATXN2 expr inh
CC(=C\c1ccco1)/C=C(\C#N)C(=O)NCCc1c[nH]c2ccccc12,i,i,23µM*,-1%,12%,-6%
COc1ccc(N(CC(=O)NCCSCc2c(F)cccc2Cl)S(C)(=O)=O)cc1OC,i,i,8.2µM*,1%,3%,-2%
C#CCOCCOCCOCCNc1nc(N2CCN(C(=O)CCCCCCCCCCNC(=O)Cn3cc(C[C@@H](C)O)nn3)CC2)nc(N2CCN(C(=O)CCCCCCCCCCNC(=O)[C@@H]([C@H](C)CC)n3cc(CCCCCN)nn3)CC2)n1,23µM*,/,i,18µM*,23µM*,20µM*
CC1C(=O)C(C)C(c2cc(Br)ccc2O)NC1c1cc(Br)ccc1O (stereo not drawn),?,?,?,13µM*,?,?
CCCCN(C(=O)c1ccc(Cl)cc1)C1CC2CCC(C1)N2C (stereo not drawn),i,i,i,-22%,-20%,-6%
O=C(c1ccc(Cl)c(Cl)c1)c1cc(-c2ccccn2)c(N2CCOCC2)s1,i,i,4.1µM*,-6%,-7%,-11%
CCCOc1ccc(C(=O)NNC(=S)NC(=O)c2cccs2)cc1,?,?,?,?,21µM*,?
COc1cccc2c1OC[C@@H](CO)[C@H]2N(C)C(=O)Nc1ccc(Cl)cc1,i,i,15µM*,-8%,?,-2%
CC1CCC2C(C1)c1sc(=O)[nH]c1SC2(C)C (stereo not drawn),i,i,18µM*,?,?,-5%
NC(=O)c1cccc2c1-c1ccccc1/C2=N/NC(N)=S,i,?,i,0%,8%,/
COc1ccc(C(OC(=O)c2ccco2)C(=O)NC2CCCC2)cc1 (stereo not drawn),i,i,i,3%,6%,-6%
CC(C)(C)c1cc(C(=O)NNC(=O)Nc2ccccc2)n(Cc2ccccc2)n1,i,?,i,-12%,1%,/
O=C(CCSc1ccc(Cl)cc1)N1CCN(S(=O)(=O)c2ccccc2)CC1,i,i,21µM*,-8%,-11%,-15%
CCOC(=O)Cn1c(=O)n(C2CCCCC2)c2nc(-c3ccc(OCC)cc3)nc(C(N)=O)c21,18µM*,i,?,/,/,8%
CC(=O)c1c(N2CCCCC2)nc(=S)n(Cc2ccccc2)c1C,?,i,i,1%,-24%,3%
CNc1sc(C(=O)c2cccs2)c(N)c1-c1nc2ccccc2s1,i,?,i,-3%,?,60%
CCOC(=O)c1ccc(NC2=CC(c3ccc(O)c(OCC)c3)N(c3ccc(C(=O)OCC)cc3)C2=O)cc1 (stereo not drawn),i,i,i,/,/,-3%
OCCN(CC(O)Cn1ccc2ccccc21)CC(O)Cn1ccc2ccccc21 (stereo not drawn),i,i,15µM*,-3%,-16%,-8%
CCN1CCN(C(c2cccs2)C(C)NS(=O)(=O)c2ccc(Br)cc2)CC1 (stereo not drawn),i,i,23µM*,0%,-1%,-10%
O=S(=O)(Nc1ccc(N=Nc2ccccc2)cc1)c1ccccc1,i,?,3.3µM*,15%,-15%,?
O=C(Nc1cccc(C(F)(F)F)c1)C1Cc2c(-c3ccccc3Oc3ccccc3)ccnc2O1 (stereo not drawn),?,i,18µM*,?,?,?
O=C(CCCSc1ccccc1)Nc1ccc(Cl)c(S(=O)(=O)N2CCOCC2)c1,?,i,2.6µM*,1%,-18%,-27%
O=C(NC1CC1)c1ccc(CN(c2ccccc2)S(=O)(=O)c2ccccc2)cc1,i,i,?,-8%,-8%,-14%
Cc1ccccc1C1(CC(=O)N2CCCCC2c2cccnc2)CC(=O)N(C2CCCC2)C1=O (stereo not drawn),/,i,/,/,/,/
COc1ccc(C(=O)N2CCc3cc(OC)c(OC)cc3C2COc2ccc3c(C)cc(=O)oc3c2)c(OC)c1 (stereo not drawn),?,i,i,/,/,12%
SMILES,KB-3-1 cytotox,ATXN viability,KB-V1 cytotox,HT1080-NT tox,HT1080 IDH1KD tx,ATXN2 expr inh
c1ccc(CC2CCN(c3ncnc4sccc34)CC2)cc1,i,i,i,12µM*,?,?
Cc1noc(C)c1COc1ccc(CC(=O)NCc2ccccc2)cc1,?,i,?,?,1.2µM*,?
CCCOc1c(OC)cccc1C1CC(=O)Nc2cc3c(cc21)OCCO3 (stereo not drawn),?,?,?,?,?,-20%
COc1cccc(NC(=O)CSc2nc3c(sc4ccccc43)c(=O)n2CCCN2CCCC2)c1,i,22µM*,i,-12%,-9%,/
COc1ccc(C(=O)NC(=S)Nc2cccc(NC(=O)c3ccco3)c2)cc1[N+](=O)[O-],i,?,i,-2%,0%,-11%
Cc1c(C(=S)Nc2ccccc2)cnn1-c1ccccc1,i,i,21µM*,-2%,-9%,21%
CCN(C(=O)c1c(O)c2c(Cl)cccc2n(C)c1=O)c1ccccc1,/,/,/,/,/,-11%
CC(C)(CNS(=O)(=O)c1ccc2c(c1)OCCO2)N1CCOCC1,i,i,i,11%,2%,/
Cc1ccc(NC(=O)Cn2cccc2)cc1C,i,i,i,13%,-9%,3%
Cc1cc2nccc(C)c2cc1C,i,/,i,/,/,/
Cc1ccc(OCc2nc(C#N)c(NCCc3ccccc3)o2)cc1,i,/,i,/,/,/
NC(CCc1ccccc1)c1csc(Nc2nncc3ccccc23)n1 (stereo not drawn),i,i,i,?,?,-22%
COc1ccc(NC(=O)Cn2c(=O)n(Cc3ccccc3Cl)c(=O)c3cc(OC)c(OC)cc32)cc1,i,i,i,/,/,-13%
COc1ccc(CSC(=S)NNc2ccccc2)cc1,?,?,i,?,13µM*,/
CCc1ccccc1Nc1nc(N)nc(COC(=O)c2cccn2C)n1,i,i,15µM*,?,6.3µM*,49%
COc1ccc(S(=O)(=O)Oc2ccc3ccccc3c2)cc1,?,i,16µM*,-21%,-6%,32%
O=C(O)C1=C[C@H](c2csc3ccccc23)C[C@H](OCc2ccc(CO)cc2)O1,i,i,i,0%,5%,1%
CCN1C/C(=C/c2cccc([N+](=O)[O-])c2)C(=O)/C(=C/c2cccc([N+](=O)[O-])c2)C1,i,4µM*,?,4.1µM*,3.3µM*,3.2µM*
O=C(Nc1c(-c2ccccc2)[nH][nH]c1=O)c1cccc(C(F)(F)F)c1,i,i,i,17%,20%,9%
Cc1c(C(=O)N2CCCCCC2)sc2ncnc(NCC3CCCO3)c12 (stereo not drawn),/,i,/,/,/,/
CCNc1nc(SCC(=O)Nc2ccc(Cl)c(Cl)c2)nc(N(C)C)n1,i,i,i,-6%,1%,-10%
N#C/C(=C\c1cccc(O)c1)C(=O)N1CCCCC1,i,i,?,-1%,-11%,15%
NC(=O)c1c(OCc2c(F)cc(Br)cc2F)nsc1NC(=O)NCCCCN1CCCC1,/,/,/,/,/,31µM*

# Assay outcomes (PubChem BioAssay)
